Data from PubChem BioAssay (Tox21).
Several values for one entry are separate records, joined by “and”; a condition that tells them apart may be missing. Equal entries are not always repeated. Records with an inconclusive call do not appear. A call without a number means that no potency is given here. Some compounds were tested as several samples or in several runs, with calls that do not always agree. Activity calls are given as the source filed them. Unless noted, the call rests on the fitted dose curve; in most records, active means well fitted curve in the direction sought with a large enough effect in the repeat runs; inconclusive means weak or mixed curves; inactive means no such curve, though single readings can be large; an effect the other way counts as inactive or inconclusive.

Legend:
[1] = qHTS assay to identify small molecule agonists of the estrogen receptor alpha (ER-alpha) signaling pathway in the presence of an antagonist - cell viability counter screen (AID 1259386);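 further: series mostly up to about 92 µM; cells exposed to compounds for 22 h at 37 °C before the viability read; nearly all actives have a fitted effect of over 30% in size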
How it was run: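 VM7Luc4E2, stripped-serum pre-culture 5 d; 24hr plating; +ICI-182,780 10.0nM final; cpds 15 conc, 22hr, 37C/5% CO2; CellTiter-Fluor added at 21hr, fluorescence 1hr later.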

[2] = target: Progesterone receptor (Homo sapiens) (UniProt P06401); experiment: qHTS assay to identify small molecule agonists of the progesterone receptor (PR) signaling pathway (AID 1346784; calls by dose curve; further: nearly all actives have a fitted effect of over 30% in size; further: potency means the concentration at half of the fitted maximal effect)
Progesterone receptor (Homo sapiens), sequence (P06401 whole entry, looked up): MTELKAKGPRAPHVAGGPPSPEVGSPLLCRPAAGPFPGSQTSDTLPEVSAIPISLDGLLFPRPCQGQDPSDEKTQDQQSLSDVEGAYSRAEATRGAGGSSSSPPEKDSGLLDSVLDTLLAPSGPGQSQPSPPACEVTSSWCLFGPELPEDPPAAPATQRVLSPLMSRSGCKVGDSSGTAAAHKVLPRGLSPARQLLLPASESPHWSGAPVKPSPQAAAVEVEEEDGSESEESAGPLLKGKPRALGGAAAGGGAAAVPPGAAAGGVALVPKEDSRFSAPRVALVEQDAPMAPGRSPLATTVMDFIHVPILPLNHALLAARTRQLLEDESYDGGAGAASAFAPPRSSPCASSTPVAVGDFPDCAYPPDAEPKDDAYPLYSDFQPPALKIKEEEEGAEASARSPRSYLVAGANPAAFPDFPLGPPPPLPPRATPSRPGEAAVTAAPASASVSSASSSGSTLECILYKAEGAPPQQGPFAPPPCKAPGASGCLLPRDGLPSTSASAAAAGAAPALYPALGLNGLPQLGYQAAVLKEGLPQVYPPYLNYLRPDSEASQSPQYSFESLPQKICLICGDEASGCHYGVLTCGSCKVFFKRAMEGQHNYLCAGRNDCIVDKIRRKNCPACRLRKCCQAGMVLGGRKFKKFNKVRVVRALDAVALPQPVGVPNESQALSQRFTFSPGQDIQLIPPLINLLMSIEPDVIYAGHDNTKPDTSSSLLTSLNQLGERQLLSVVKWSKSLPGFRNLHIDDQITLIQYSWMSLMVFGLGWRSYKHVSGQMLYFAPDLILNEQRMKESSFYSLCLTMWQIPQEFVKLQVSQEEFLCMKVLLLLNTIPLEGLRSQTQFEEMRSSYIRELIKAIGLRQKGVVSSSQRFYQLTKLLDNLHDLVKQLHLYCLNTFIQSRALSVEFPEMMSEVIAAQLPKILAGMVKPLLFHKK
How it was run: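 Agonist qHTS: compounds pinned onto 3,000 PR-UAS-bla HEK 293T cells per well in charcoal-stripped serum medium, 16hr at 37C, then beta-lactamase activity measured by LiveBLAzer FRET fluorescence after 2 hours at room temperature.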

[3] = target: Progesterone receptor (Homo sapiens) (UniProt P06401); experiment: qHTS assay to identify small molecule antagonists of the progesterone receptor (PR) signaling pathway (AID 1346795; active means well fitted inhibition curve with a large enough effect in the signal ratio in the repeat runs, not every such curve was filed as active; the % refers to the signal ratio; further: potency means the concentration at half of the fitted maximal effect)
How it was run: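 Antagonist mode with agonist R5020 at 1 nM final and 16 hr incubation at 37C. Reporter was beta-lactamase driven by UAS in HEK293T (PR-UAS-bla), 2% charcoal-stripped serum; signal from LiveBLAzer FRET substrate, 2 hr at room temperature.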

[4] = qHTS assay to identify small molecule antagonists of the progesterone receptor (PR) signaling pathway - cell viability counter screen (AID 1346798); further: series mostly up to about 92 µM; nearly all actives have a fitted effect of over 50% in size
How it was run: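 Cytotoxicity read as CellTiter-Glo luminescence (30 min, room temperature) in the same wells as the beta-lactamase readout. HEK293T PR-UAS-bla cells in charcoal-stripped 2% FBS received compound and R5020, then 16 h at 37C, 5% CO2.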

[5] = qHTS assay to identify small molecule agonists of the progesterone receptor (PR) signaling pathway - cell viability counter screen (AID 1346799; calls by dose curve; further: nearly all actives have a fitted effect of over 45% in size; further: potency means the concentration at half of the fitted maximal effect)
How it was run: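 Cytotoxicity measured by CellTiter-Glo luminescence (30 min, RT) in the same wells as the PR beta-lactamase agonist read. Those HEK293T cells had 16 h compound treatment at 37 C in 2% charcoal-stripped FBS medium.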

[6] = qHTS assay to identify small molecule antagonists of the TGF-beta/Smad signaling pathway - cell viability counter screen (AID 1346824); further: nearly all actives have a fitted effect of over 50% in size
How it was run: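 SBE-bla HEK 293T cells were plated overnight at 37 C, then given compounds in DMSO plus TGF-beta1 (added as 0.25 ng/mL solution) for 5 hr. After the bla read, CellTiter-Glo was added to the same wells and luminescence read after 30 min at room temperature.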

[7] = qHTS assay to identify small molecule agonists of the TGF-beta/Smad signaling pathway - cell viability counter screen (AID 1346829); further: top concentration of the series differs between compounds; nearly all actives have a fitted effect of over 45% in size
How it was run: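 In parallel with the Smad reporter read, viability of HEK 293T cells stably carrying SBE-bla is quantified by ATP luminescence following 5 hr compound treatment.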

[8] = qHTS assay to identify small molecule agonists of the TGF-beta/Smad signaling pathway (AID 1346859; active means well fitted activation curve with a large enough effect in the signal ratio in the repeat runs, not every such curve was filed as active; the % refers to the signal ratio; further: series mostly up to about 77 µM)
How it was run: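 Fluorescence (ex 405 nm; em 460 and 530 nm) was read 2 h after LiveBLAzer FRET substrate at RT. The preceding compound treatment of overnight-plated SBE-bla HEK293T cells lasted 5 h at 37 C.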

[9] = target: Thyrotropin-releasing hormone receptor (Homo sapiens) (UniProt P34981); experiment: qHTS assay to identify small molecule antagonists of the thyrotropin-releasing hormone receptor (TRHR) signaling pathway (AID 1346877; active means well fitted inhibition curve with a large enough effect in the repeat runs, not every such curve was filed as active; further: series mostly up to about 51 µM)
Thyrotropin-releasing hormone receptor (Homo sapiens), sequence (P34981 whole entry, looked up): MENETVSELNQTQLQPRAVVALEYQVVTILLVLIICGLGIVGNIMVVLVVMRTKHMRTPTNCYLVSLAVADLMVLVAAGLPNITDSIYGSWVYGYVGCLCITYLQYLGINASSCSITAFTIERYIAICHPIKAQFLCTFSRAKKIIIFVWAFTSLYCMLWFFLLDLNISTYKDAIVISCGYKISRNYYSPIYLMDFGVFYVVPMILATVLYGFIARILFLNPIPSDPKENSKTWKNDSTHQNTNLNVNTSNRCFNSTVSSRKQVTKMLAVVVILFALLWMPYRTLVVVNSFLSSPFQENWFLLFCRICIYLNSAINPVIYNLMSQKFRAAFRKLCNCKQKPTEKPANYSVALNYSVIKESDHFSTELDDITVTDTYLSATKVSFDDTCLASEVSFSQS
How it was run: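 Intracellular calcium fluorescence, read kinetically every second over 3 min, reports TRH-evoked signalling in HEK293 cells carrying TRHR. Test compounds were added 5 min ahead of a 1 nM TRH challenge.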

[10] = target: Thyrotropin-releasing hormone receptor (Homo sapiens) (UniProt P34981); experiment: qHTS assay to identify small molecule agonists of the thyrotropin-releasing hormone receptor (TRHR) signaling pathway (AID 1346891; calls by dose curve; further: series mostly up to about 58 µM)
How it was run: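 Agonist-mode intracellular calcium readout: kinetic fluorescence over 3 min at 1 s intervals after compound addition to TRHR-HEK293 cells (18 h seeded, 2 h dye-loaded at 37 C). Fifteen concentrations, triplicates.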

Compound	Potency [1]	Potency [2]	Potency [3]	Potency [4]	Potency [5]	Potency [6]	Potency [7]	Potency [8]	Potency [9]	outcome [10]	activation [2]	activity change, negative = cytotoxicity [5]
O=C(O)Cc1c[nH]c2ccccc12	inactive	inactive	inactive	inactive	inactive	inactive	inactive	inactive				
Cc1ccc(Cl)cc1	inactive	inactive	inactive	inactive	inactive	inactive	inactive	inactive	inactive	inactive		
CCn1cc(C(=O)O)c(=O)c2cc3c(cc21)OCO3	inactive	1.24 µM (active)	inactive	inactive		inactive	inactive	inactive	inactive	inactive	-1.39% [at 19 µM] (inactive)	-0.681% [at 19 µM] (inactive)
CCCCCNCCCCC	inactive	inactive	inactive	inactive	inactive	inactive	inactive	inactive	inactive	inactive		
CC(=O)c1nccs1	inactive	inactive	inactive	inactive	inactive	inactive	inactive	inactive	inactive	inactive		
O=C(Cl)c1ccc(C(=O)Cl)cc1	inactive	inactive	inactive	inactive	inactive	inactive	inactive	inactive	inactive	inactive		
CCOC(=O)c1ccc(O)cc1	inactive	inactive	inactive	inactive	inactive	inactive	inactive	inactive	inactive	inactive		
CC(C=O)Cc1ccc(C(C)(C)C)cc1 (centres undefined)	inactive	inactive	inactive	inactive	inactive	inactive	inactive	inactive	inactive	inactive		
Cc1ccccc1C=O	inactive	inactive	inactive	inactive	inactive	inactive	inactive	inactive	inactive	inactive		
COc1c2ccoc2cc2oc(=O)ccc12	inactive	inactive	15.7 µM (active)	inactive	inactive	inactive	inactive	inactive	inactive	inactive		
CS(=O)(=O)c1ccc(Cl)cc1	inactive	inactive	inactive	inactive	inactive	inactive	inactive	inactive				
Cc1ccc([N+](=O)[O-])cc1N	inactive	inactive	inactive	inactive	inactive	inactive	inactive	inactive	inactive	inactive		
CCCCCCCC(=O)O	inactive	inactive	inactive	inactive	inactive	inactive	inactive	inactive				
COc1c(Cl)ccc(Cl)c1C(=O)O	inactive	inactive	inactive	inactive	inactive	inactive	inactive	inactive	inactive	inactive		
C=C(C)CC(C)(C)C	inactive	inactive	inactive	inactive	inactive	inactive	inactive	inactive	inactive	inactive		
CCc1cccc(CC)c1N	inactive	inactive	inactive	inactive	inactive	inactive	inactive	inactive				
COC(=O)OC	inactive	inactive	inactive	inactive	inactive	inactive	inactive	inactive	inactive	inactive		
CC(=O)C(C)C	inactive	inactive	inactive	inactive	inactive	inactive	inactive	inactive	inactive	inactive		
Nc1cccc(N)n1	inactive	inactive	inactive	inactive	inactive	inactive	inactive	inactive				
Cc1cc(C)cc(O)c1	inactive	inactive	inactive	inactive	inactive	inactive	inactive	inactive	inactive	inactive		
CCCCCC(C)=O	inactive	inactive	inactive	inactive	inactive and 61.1 µM (active)	inactive	inactive	inactive	inactive	inactive		
CC(C)=CCC/C(C)=C/C=O	inactive	inactive	inactive	inactive	inactive	inactive	inactive	inactive				
OCC(O)CS (centres undefined)	inactive	inactive	inactive	inactive	inactive	inactive	inactive	inactive	inactive	inactive		
O=[N+]([O-])c1ccccc1C(F)(F)F	inactive	inactive	inactive	inactive	inactive	inactive	inactive	inactive	inactive	inactive		
